# Only some compounds are listed: those with a hit (about 3.8% of all), similar ones and a draw of the others.
# Mdm2 MdmX PPI: disrupts the human Mdm2-MdmX interaction | SaOS-2 split-luciferase Mdm2/MdmX complementation, luminescence | inhibition, % at 8 µM | 330,000 compounds, 3% hits;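 active means inhibition of at least 50% at 8 µM in the primary screen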
# Target sequence (O15151 whole entry, looked up): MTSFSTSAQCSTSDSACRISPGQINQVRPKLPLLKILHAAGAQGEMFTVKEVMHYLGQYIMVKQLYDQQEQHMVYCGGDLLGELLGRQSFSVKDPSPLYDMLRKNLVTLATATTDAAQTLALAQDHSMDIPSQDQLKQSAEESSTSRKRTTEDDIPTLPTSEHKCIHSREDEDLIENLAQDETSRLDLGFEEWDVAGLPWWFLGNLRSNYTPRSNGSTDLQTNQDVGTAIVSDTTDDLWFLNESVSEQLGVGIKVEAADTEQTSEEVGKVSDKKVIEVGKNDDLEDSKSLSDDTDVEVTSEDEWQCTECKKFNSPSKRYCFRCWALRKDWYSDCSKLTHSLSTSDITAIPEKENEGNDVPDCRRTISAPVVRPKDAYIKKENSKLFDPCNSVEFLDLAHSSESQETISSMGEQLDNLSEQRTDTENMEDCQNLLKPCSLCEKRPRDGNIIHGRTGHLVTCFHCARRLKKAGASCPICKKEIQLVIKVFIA
# Target sequence (Q00987 whole entry, looked up): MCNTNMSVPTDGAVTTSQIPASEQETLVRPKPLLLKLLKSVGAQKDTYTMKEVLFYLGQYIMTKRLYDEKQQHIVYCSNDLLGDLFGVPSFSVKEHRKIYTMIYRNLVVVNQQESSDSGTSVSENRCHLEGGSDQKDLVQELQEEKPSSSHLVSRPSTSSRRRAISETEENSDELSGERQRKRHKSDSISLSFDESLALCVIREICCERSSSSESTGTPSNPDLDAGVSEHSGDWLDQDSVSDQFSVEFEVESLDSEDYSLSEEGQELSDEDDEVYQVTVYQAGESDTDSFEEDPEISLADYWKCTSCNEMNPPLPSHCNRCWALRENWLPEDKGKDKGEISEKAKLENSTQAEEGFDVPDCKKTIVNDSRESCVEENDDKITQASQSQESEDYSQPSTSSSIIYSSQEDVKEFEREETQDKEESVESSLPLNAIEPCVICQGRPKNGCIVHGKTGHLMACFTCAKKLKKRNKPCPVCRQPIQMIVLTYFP
# Jurkat NFkB inh: inhibitors of the PMA/ionomycin-induced NF-kB reporter in Jurkat cells | inhibition, % at 4 µM | AID 435003 | PMA/ionomycin-induced NF-kB luciferase reporter, luminescence | 330,000 compounds, 0.53% hits; in the data active means inhibition above about 50%
# 697 NFkB inh: inhibitors of the PMA/ionomycin-induced NF-kB reporter in 697 B cells; 697 B-cell NF-kB luciferase reporter, 16 h; inhibition, % at 4 µM; 330,000 compounds, 0.33% hits; AID 435022; in the data active means inhibition above about 35%
# NTR1 agonist: activates human neurotensin receptor 1; P30989; NTR1-U2OS beta-arrestin-GFP spot imaging, agonist mode; activation, % at 20 µM; 330,000 compounds, 0.17% hits; AID 493036;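 active means activation at or above 40% of the spot to cytoplasm intensity ratio, with at least 20 cells analyzed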;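 further: 0% = DMSO without peptide and 100% = 100 nM NTR1 peptide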
# Bfl-1 A1 inh: inhibitors of the anti-apoptotic protein A1, read as caspase activation; MEF A1-2A-BIM cells, Caspase-Glo 3/7 luminescence, 3 h; percent of clofoctol response, vehicle zero; caspase activation, % (concentration not given with the values); 330,000 compounds, 0.066% hits; AID 2462;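 active means over half of replicate activation scores above 10%, or exactly half above 10 with the replicate mean above 10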
# Beta cell apopt: beta cell apoptosis inhibition | INS-1E cytokine-induced death, ATP luminescence, 48 h; percent of positive-control rescue, neutral wells zero | 300,000 compounds, 0.8% hits | protection from apoptosis, % (no concentration beside the values);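 active means Every replicate reaches about 75%, or at least half do and their mean reaches it too, limit read from the data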;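 further: 0% = cytokine-treated negative control wells and 100% = positive control rescue; higher means more ATP so stronger rescue from cytokine killing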
# 697 NFkB conf: lowers PMA/ionomycin-induced NF-kB signal in 697 B cells. shares compounds with 697 NFkB inh. 697 B-cell NF-kB luciferase, 16 h. inhibition, % at 4 µM. 2,000 compounds, 35% hits. AID 449746; in the data active means inhibition mostly above about 28%, no sharp cut-off; inactive means mostly below about 22%
# Mdm2-MdmX conf: confirmation of human Mdm2/MdmX interaction inhibitors | shares compounds with Mdm2 MdmX PPI | Mdm2-MdmX binding, luminescent assay | inhibition, % at 8 µM | 10,000 compounds, 55% hits | AID 489028; in the data active means inhibition above about 40%
# FLuc counter: inhibits full-length luciferase, flagging false Mdm2/MdmX hits; shares compounds with Mdm2 MdmX PPI; SaOS-2 full-length luciferase counterscreen, luminescence; inhibition, % at 8 µM; 6,200 compounds, 77% hits;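 active means mean inhibition at 8 µM reaching about 37%, which flags the compound as non-specific, limit read from the data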;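 further: p53-null SaOS-2 cells with luciferase driven by a doxycycline-inducible promoter; compound on cells about two nights before reading with doxycycline added after day one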
# * = called active by the depositor; i = inactive; x = not tested or not shown.
SMILES,Mdm2 MdmX PPI,Jurkat NFkB inh,697 NFkB inh,NTR1 agonist,Bfl-1 A1 inh,Beta cell apopt,697 NFkB conf,Mdm2-MdmX conf,FLuc counter
COc1ccc([C@@H]2CC(=O)c3c(O)cc(O)cc3O2)cc1O,2.2,-5.2,6.0,5.8,-2.5,0.6,x,x,x
Cc1ccc(CSCC(=O)Nc2ccccc2C(=O)O)cc1,51.5*,-24.7,i,1.9,-2.4,4.4,-393.6,-13.8,x
COc1ccc(N=Nc2ccc(CO)cc2)cc1,-211.7,-140.6,-323.7,1.1,-3.8,-1.0,-241.3,x,x
C#CCn1c(S(=O)(=O)Cc2ccc(C)cc2)nc(-c2ccccc2)c1-c1ccccc1,94.6*,-113.7,i,0.6,-1.1,1.5,i,81.3*,54.6*
Cc1ccc(C(=O)C[n+]2cc(-c3ccc(C)cc3)n3c2CCCCC3)cc1,53.2*,46.2,80.5*,3.3,-0.9,124.9*,54.2*,53.5*,48.1*
C#CCOc1ccc(/C=C2/C(=O)NN(c3ccc(F)cc3)C2=O)cc1OC,8.3,-1.5,-16.8,1.6,0.5,-3.9,x,x,x
Cc1ccc(/C=C2/SC(=S)N(CCCC(=O)Nc3ccc(O)cc3)C2=O)cc1,91.9*,2.1,87.7*,5.5,x,x,93.3*,94.2*,53.8*
Cc1ccc(C(=O)NC(C)c2ccncc2)o1 (centres undefined),4.9,14.0,-4.4,1.7,0.1,0.2,x,x,x
CN(C)S(=O)(=O)c1cccc(COC(=O)CN2C(=O)NC3(CCCC3)C2=O)c1,8.4,-0.5,2.8,-0.7,0.6,-4.7,x,x,x
CN(CC(=O)Nc1ccccc1Cl)CC(=O)c1c(N)n(Cc2ccccc2)c(=O)n(C)c1=O,-7.1,8.8,-0.8,3.4,-0.6,8.3,x,x,x
Cc1ccc(N=Nc2ccc3ccccc3c2O)cc1,20.4,-82.0,-268.4,3.4,-10.5,16.5,-285.6,x,x
COc1cccc(/C=C2\SC(=S)N(CCCC(=O)NC3=NCCS3)C2=O)c1,62.5*,14.3,42.1*,2.3,-0.1,-8.9,50.7*,14.9,x
Cc1cccc(NC(=O)CNC(=O)CSc2nc(N)cc(N)n2)c1C,-4.4,-7.8,-14.9,1.5,x,x,x,x,x
CC(=O)Nc1nonc1-c1nc2ccccc2n1Cc1nnc(C)o1,19.5,-11.1,2.3,-0.2,1.2,-0.1,x,x,x
Cc1ccc(/C=C2\SC(=S)N(CCCC(=O)NC3CCCC3)C2=O)cc1,62.9*,18.8,85.3*,2.8,-0.5,1.1,79.6*,34.4,x
COc1ccc(CC(=O)NN2C(=O)c3ccccc3C2=O)cc1,24.5,6.0,0.9,2.0,0.0,0.9,x,x,x
Oc1ccc(C[C@@H]2CNCCN2CCC23CC4CC(CC(C4)C2)C3)cc1,73.0*,11.6,37.2*,30.0,0.5,-2.6,-2.7,23.6,63.9*
O=[N+]([O-])c1ccc(O)c(-c2cc(C(F)(F)F)nc(-c3ccccc3)n2)c1,95.3*,44.6,i,14.9,0.8,119.0*,-459.8,99.3*,51.5*
O=C(/C=C/Sc1ccccc1)c1ccccc1,52.4*,14.0,-294.6,11.3,-1.7,-1.4,-268.0,-14.8,x
Cc1ccc(C(C)C)c(OCCCNCc2cccnc2)c1,5.3,9.7,14.7,0.8,0.2,3.8,x,x,x
O=C(Oc1ccnc2cc(Cl)ccc12)N1CCCCCC1,67.1*,15.1,38.0*,0.3,0.7,1.3,13.8,39.1,30.0
CC(C)(C)c1ccc(-c2cc(-c3ccccc3O)[nH]n2)cc1,58.0*,-97.0,-368.4,8.5,-1.9,11.6,-220.3,64.9*,138.6*
CCNC(=O)CC1SC(=Nc2ccc(C)c([N+](=O)[O-])c2)N(C)C1=O (centres undefined),21.7,18.9,-1.7,-1.1,-0.4,x,x,x,x
CCOC(=O)N1CCC(NC(=O)c2cc3cc4cc(OC)ccc4nc3o2)CC1,11.0,-5.0,2.4,2.9,0.4,8.4,x,x,x
Cn1c(=O)c2c(nc(Oc3ccc4c(c3)OCO4)n2Cc2ccc(Cl)cc2)n(C)c1=O,33.2,1.0,4.4,1.6,0.5,7.0,x,x,x
SMILES,Mdm2 MdmX PPI,Jurkat NFkB inh,697 NFkB inh,NTR1 agonist,Bfl-1 A1 inh,Beta cell apopt,697 NFkB conf,Mdm2-MdmX conf,FLuc counter
CCN1CCN(Cc2ccc(NC(=O)c3ccc(C)c(NC(=O)c4ccc5n[nH]nc5c4)c3)cc2C(F)(F)F)CC1,45.8,-12.8,1.4,0.1,-1.6,-9.6,x,x,x
CCCN(CC(=O)Nc1ccccc1C)C(=O)/C=C/c1ccc(S(=O)(=O)N2CCCCCC2)cc1,25.3,2.6,1.3,1.4,0.8,7.9,x,x,x
Cc1ccccc1-c1n[nH]c(=S)n1/N=C/c1c(C)nn(-c2ccccc2)c1C,86.8*,-11.0,-274.2,1.0,0.0,-9.0,-18.8,52.6*,102.6*
Cc1ccc(NC(=O)[C@H](Cc2c[nH]c3ccccc23)NC(=O)[C@@H]2Cc3ccccc3CN2)c(C)c1,96.7*,-47.6,i,4.0,1.3,-3.4,-4.6,82.1*,49.1*
O=C(Nc1nc(-c2ccccc2)cs1)c1ccccc1NS(=O)(=O)c1ccc(F)cc1,90.3*,12.7,47.0*,1.3,-0.2,90.0*,52.3*,89.0*,25.5
Cc1cc(=O)[nH]c2c(C)cc(S(=O)(=O)N3CCCCC3)cc12,69.5*,-2.9,43.4*,0.5,-2.6,-3.2,36.2*,54.1*,89.2*
Cc1cccc(NC(=O)[C@H](Cc2c[nH]c3ccccc23)NC(=O)[C@@H]2Cc3ccccc3CN2)c1,95.4*,-65.1,i,-1.3,0.9,x,1.0,79.1*,26.6
CCCCC(Nc1ncnc2ccccc12)C(=O)O (centres undefined),17.5,6.4,19.6,-0.3,-0.8,-3.0,x,x,x
COCc1cc(=O)n2[nH]cc(-c3ccsc3)c2n1,11.9,12.0,-10.7,0.3,0.7,1.9,x,x,x
Cn1cccc1/C=N/NC(=O)c1cccs1,6.8,-10.2,-37.3,-1.1,-7.4,-2.9,x,x,x
O=C(OC(c1ccc(NS(=O)(=O)c2ccccc2)cc1)(C(F)(F)F)C(F)(F)F)c1ccccc1,32.2,-2.4,-21.1,9.1,1.4,6.8,x,x,x
CCOc1ccc2nc(NC(=O)c3ccccn3)sc2c1,76.2*,-68.2,-459.0,7.5,-7.0,76.9*,-257.1,76.5*,42.0*
Cc1cc(OCC(=O)Nc2ccc(CN3CCOCC3)cc2)c2c(C)c(C)c(=O)oc2c1,57.6*,5.7,38.4*,2.6,0.3,-0.6,20.9,23.7,x
COc1ccc(/C=C2/SC(=S)N(CCCC(=O)Nc3ccc(O)cc3)C2=O)cc1OC,89.9*,-18.8,45.1*,5.3,-1.4,-17.8,42.8*,47.7*,29.9
NC(=O)c1ccc(NC(=O)COC(=O)C2CCN(S(=O)(=O)c3cccs3)CC2)cc1,-22.5,1.2,9.8,-1.2,0.2,-4.6,x,x,x

# From PubChem
